System: T1, DRAK2
T1 construct: gene STK17B
Conditions: concentration: 1 μM, replicates: in singlicate; n = 1
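Further: KINOMEscan kinase panel screen.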

Structure (SMILES) | %Inh [%]
COc1cc2ncn(-c3cc(OCc4ccncc4Br)c(C(N)=O)s3)c2cc1OC [GW854278] | 5
Cc1ccc(-c2ccc3c(ccc4sc5c(c43)NC[C@@H](C)N=C5N(C)C)n2)cn1 | 0
COc1ccc(-c2coc3ccc(-c4nnc(SCc5cccc(C#N)c5)o4)cc23)cc1 | 7
Cc1cc(Nc2nc(-c3cccc(C)n3)nc3ccccc23)ccn1 [GW872411] | 0
Cl.NS(=O)(=O)c1cccc(Nc2cc(-c3ccc(F)cc3)n[nH]2)c1 [GW824645] | 0
CC(C)(C)c1ccc(C(=O)Nc2cn3cc(-c4ccccc4)ccc3n2)cc1 | 0
CCn1c(-c2ccoc2)nc2cnccc21 [SB-733887] | 0
Nc1n[nH]c2nnc(-c3ccccc3)c(-c3ccccc3)c12 [GW554060] | 0
CN(C)c1cc(-c2ccc3c(N)n[nH]c3c2)nc(N)n1 [GSK2219329] | 0
Nc1ncnc2c1ncn2-c1cccc(F)c1 [SKF-97560] | 0
Nc1nc(-c2ccccc2F)c(-c2ccnc3ccccc23)s1 [GW560459] | 3
CCn1c(-c2nonc2N)nc2ccccc21 [SB-693162/GW549034] | 0
Cc1ccc(Oc2ccc(Nc3ncnc4cc[nH]c34)cc2C)cn1 | 0
Cc1nnc(-c2ccc(C)c(-c3ccc(C(=O)O)cc3)c2)o1 [GW608005] | 1
CCS(=O)c1ccc(-c2coc3ccc(-c4nnc(C)o4)cc23)cc1 (centres unmarked) | 0
COC(=O)c1c(-c2ccccc2)c2cc(C)ccc2c(=O)n1Cc1ccccc1 | 0
Nc1nccc2scc(-c3ccc4c(c3)CCN4C(=O)Cc3ccccc3)c12 [GSK2576924] | 0
OCCCNc1nccc(-c2c(-c3cccc(C(F)(F)F)c3)nn3cc(C(F)(F)F)ccc23)n1 [GW630813] | 0
O=c1cc(N2CCOCC2)nc2n(Cc3ccc(F)c(Cl)c3)ccn12 [GSK2297099] | 0
Cc1nnc(-c2ccc3ncn(-c4ccc(S(C)=O)cc4)c3c2)o1 (centres unmarked) | 18
COC(=O)c1c(-c2ccccc2)c2cc(Br)ccc2c(=O)n1Cc1ccc(NC(=O)CCC(=O)O)cc1 | 0
COc1cc(OC)cc(-c2cc3cnc(N)nc3nc2NC(=O)NC(C)(C)C)c1 | 0
Nc1ncnc2c1ncn2-c1ccc(Cl)cc1 [AH2635] | 0
Cl.c1ccc(Cn2cnc3cc(Nc4ncnc5ccccc45)ccc32)cc1 [GW272142] | 0
CCC(=O)c1c(-c2ccccc2)c2cc(Cl)ccc2c(=O)n1Cc1ccc(C(=O)O)cc1 | 2

System: DYRK1A
Conditions: concentration: 1 μM, replicates: in singlicate; n = 1

Structure (SMILES) | %Inh [%]
CN1C(=O)C(Nc2cc(Cl)c(O)c(Cl)c2)=C(c2ccc(Cl)cc2)C1=O [SB-404321] | 0
CCC(=O)c1c(-c2ccccc2)c2cc(Cl)ccc2c(=O)n1Cc1cc(C(=O)NC2CC2)n(C)n1 | 0
COc1cccc(C2=C(Nc3cccc(C(=O)O)c3)C(=O)NC2=O)c1 [SB-390770] | 14
O=C(Nc1ccc2c(c1)OCO2)NC1CCN(c2ccnc(NCc3ccc(F)cc3)n2)CC1 [GSK1379859] | 7
COc1cc2nccc(Nc3cccc(Oc4ccccc4)c3)c2cc1OC.Cl [GW284543] | 6
COc1cc(Nc2nccc(N3CCC(NC(=O)C(C)c4ccc(Cl)cc4)C3)n2)cc(OC)c1OC (centres unmarked) [GSK1379757] | 9
Cc1ccccc1COc1cc(-n2cnc3cc(Cl)ccc32)sc1C(N)=O [GW813349] | 15
CCC(=O)c1c(-c2ccccc2)c2cc(Cl)ccc2c(=O)n1Cc1cc(S(C)(=O)=O)n(CCC(C)(C)O)n1 | 27
Cc1nn2c(=O)cc(N3CCOCC3)nc2n1Cc1cccc(Cl)c1Cl [GSK2342769] | 26
COc1ccc(Nc2nccc(N3CCC(NS(=O)(=O)c4ccc(NC(C)=O)cc4)C3)n2)cc1 (centres unmarked) [GSK1379729] | 8
Cc1cccc(-c2nc(Nc3ccc4c(cnn4C)c3)c3ccccc3n2)n1 [GW876731] | 0
C[C@@H]1CC[C@H](C(=O)NC2CCCCC2)CN1c1cc(-c2ccc3c(N)n[nH]c3c2)nc(N)n1 [GSK2291363] | 23
COc1cc2ncn(-c3cc(OCc4ccncc4Br)c(C(N)=O)s3)c2cc1OC [GW854278] | 3
Cc1ccc(-c2ccc3c(ccc4sc5c(c43)NC[C@@H](C)N=C5N(C)C)n2)cn1 | 0
COc1ccc(-c2coc3ccc(-c4nnc(SCc5cccc(C#N)c5)o4)cc23)cc1 | 5
Cc1cc(Nc2nc(-c3cccc(C)n3)nc3ccccc23)ccn1 [GW872411] | 0
Cl.NS(=O)(=O)c1cccc(Nc2cc(-c3ccc(F)cc3)n[nH]2)c1 [GW824645] | 0
CC(C)(C)c1ccc(C(=O)Nc2cn3cc(-c4ccccc4)ccc3n2)cc1 | 0
CCn1c(-c2ccoc2)nc2cnccc21 [SB-733887] | 10

Structure (SMILES) | %Inh [%]
Nc1n[nH]c2nnc(-c3ccccc3)c(-c3ccccc3)c12 [GW554060] | 23
CN(C)c1cc(-c2ccc3c(N)n[nH]c3c2)nc(N)n1 [GSK2219329] | 9
Nc1ncnc2c1ncn2-c1cccc(F)c1 [SKF-97560] | 25
Nc1nc(-c2ccccc2F)c(-c2ccnc3ccccc23)s1 [GW560459] | 9
CCn1c(-c2nonc2N)nc2ccccc21 [SB-693162/GW549034] | 49
Cc1ccc(Oc2ccc(Nc3ncnc4cc[nH]c34)cc2C)cn1 | 0
Cc1nnc(-c2ccc(C)c(-c3ccc(C(=O)O)cc3)c2)o1 [GW608005] | 20
CCS(=O)c1ccc(-c2coc3ccc(-c4nnc(C)o4)cc23)cc1 (centres unmarked) | 0
COC(=O)c1c(-c2ccccc2)c2cc(C)ccc2c(=O)n1Cc1ccccc1 | 0
Nc1nccc2scc(-c3ccc4c(c3)CCN4C(=O)Cc3ccccc3)c12 [GSK2576924] | 0
OCCCNc1nccc(-c2c(-c3cccc(C(F)(F)F)c3)nn3cc(C(F)(F)F)ccc23)n1 [GW630813] | 26
O=c1cc(N2CCOCC2)nc2n(Cc3ccc(F)c(Cl)c3)ccn12 [GSK2297099] | 12
Cc1nnc(-c2ccc3ncn(-c4ccc(S(C)=O)cc4)c3c2)o1 (centres unmarked) | 0
COC(=O)c1c(-c2ccccc2)c2cc(Br)ccc2c(=O)n1Cc1ccc(NC(=O)CCC(=O)O)cc1 | 9
COc1cc(OC)cc(-c2cc3cnc(N)nc3nc2NC(=O)NC(C)(C)C)c1 | 0
Nc1ncnc2c1ncn2-c1ccc(Cl)cc1 [AH2635] | 0
Cl.c1ccc(Cn2cnc3cc(Nc4ncnc5ccccc45)ccc32)cc1 [GW272142] | 17
CCC(=O)c1c(-c2ccccc2)c2cc(Cl)ccc2c(=O)n1Cc1ccc(C(=O)O)cc1 | 0

From paper PMC5540273 (PLoS ONE, 2017)
